# TRHR PAM = allosterically enhances the human TRH receptor. P34981. TRHR cells, fluo-8 calcium fluorescence, EC20 TRH enhancement. enhancement, % at 2 µM. 360,000 tested, 0.66% active; in the data active means enhancement above about 30%
#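 TRHR-expressing cells loaded with fluo-8 calcium dye were read kinetically (ex 480/em 530) during compound addition, then stimulated with an EC20 of TRH (10 nM final). Enhancement of the Gq-mediated intracellular calcium response was scored.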
# D1 antagonist = blocks dopamine activation of the human D1 receptor; 360,000 tested, 3.2% active; activity change, negative = inhibition, % at 10 µM; P21728; HEK293 TREx D1 cells, calcium flux, dopamine EC80; active compounds read low; in the data active means activity change below about -30%
# Target sequence (P21728 whole entry, looked up): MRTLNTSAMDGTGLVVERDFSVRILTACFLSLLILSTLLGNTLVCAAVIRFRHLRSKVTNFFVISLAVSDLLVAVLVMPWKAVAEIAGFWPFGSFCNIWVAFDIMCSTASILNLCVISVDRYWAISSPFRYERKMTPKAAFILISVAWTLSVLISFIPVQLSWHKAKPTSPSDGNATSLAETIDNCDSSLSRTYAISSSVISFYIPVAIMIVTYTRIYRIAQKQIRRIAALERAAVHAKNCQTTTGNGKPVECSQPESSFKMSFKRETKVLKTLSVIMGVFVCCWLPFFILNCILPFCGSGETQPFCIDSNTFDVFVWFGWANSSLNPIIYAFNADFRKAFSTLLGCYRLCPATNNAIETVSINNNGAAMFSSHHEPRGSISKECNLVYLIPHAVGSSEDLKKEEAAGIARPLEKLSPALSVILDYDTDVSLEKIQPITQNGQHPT
#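 Kinetic fluorescence of a calcium dye serves as the read-out. D1-expressing Hek293 Trex cells, induced overnight at 30 C, are exposed to compound for 180 s before an EC80 dopamine addition, then read 180 s further.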
# TRHR agonist = activates the human TRH receptor. P34981. TRHR cells, calcium flux fluo-8, FDSS agonist mode. activation, % at 2 µM. 360,000 tested, 0.18% active. AID 493084
#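 Read-out: compound-evoked intracellular calcium rise in TRHR cells, fluo-8 dye, kinetic FDSS fluorescence at 1 s/cycle following a 10-cycle baseline. Cells cultured overnight before dye loading (30 min–1.5 h, RT).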
# D1 potentiator = human D1 dopamine receptor positive modulation. P21728. HEK293 TREx D1 cells, calcium flux, dopamine EC20 potentiation. potentiation, % at 10 µM. 360,000 tested, 0.036% active; in the data active means potentiation above about 30%
# D1 ag = activates the human D1 dopamine receptor. P21728. HEK293 T-REx D1 cells, calcium flux, agonist mode. activation, % at 2 µM. 360,000 tested, 1% active
#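 Inducible HEK293 T-REx D1 cells, force-coupled to calcium signalling, were plated at 4000 cells/well with tetracycline and held overnight at 30 C. After no-wash calcium dye loading, compound-evoked calcium rise over 180 s flagged agonists.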
# A number is an active result; i = inactive; nt = no result shown. Only some compounds are listed: those with a hit (about 4.7% of all), similar ones and a draw of the others. Unless noted, no stated cut-off is given here; in the data, active means activation above about 30%; inactive means the rest.
SMILES,TRHR PAM,D1 antagonist,TRHR agonist,D1 potentiator,D1 ag
O=C(N/N=C/c1c(O)n(-c2ccc(Cl)cn2)c(=O)c2ccccc12)C1CC1,i,i,i,i,i
CCOc1ccccc1-n1nnc(S(=O)(=O)c2ccc(C)cc2)c1N,i,i,i,i,i
Fc1ccc(-c2cc(C(F)(F)C(F)F)[nH]n2)cc1,i,-48,i,i,64
CCC(=O)N1CCc2cc(Br)cc(S(=O)(=O)CCC(=O)NCc3cccc(OC)c3)c21,i,i,i,i,i
CCCCNc1oc(-c2ccc(COc3ccccc3C)o2)nc1C#N,i,i,i,i,i
Cc1ccc(CNC(=O)CNC(=S)N(Cc2ccccc2)Cc2ccccc2F)cc1,i,-30,i,i,i
c1ccc(CCNCCCOc2cccc3ccccc23)cc1,i,i,i,i,50.3
CC(=O)N1N=C(c2ccc(Cl)cc2)OC1(C)C,34,i,i,i,i
Cc1ccc(Cl)cc1N1CCN(CCCNC(=O)c2nnc(Cc3cccc(Cl)c3)o2)CC1,i,i,i,i,i
CC(=O)Nc1ccc(S(=O)(=O)NCCS(=O)(=O)N2CCN(c3ccccc3F)CC2)cc1,i,i,i,i,i
CC1CCC/C(=N/Nc2ccc([N+](=O)[O-])cc2[N+](=O)[O-])C1 (stereo not given),i,-32.1,i,i,i
COc1ccc(N2CCN(C(=O)COC(=O)c3cc(S(=O)(=O)N(C)C)ccc3N3CCCC3)CC2)cc1,i,-48,i,i,i
OC(C[n+]1ccccc1)c1ccccc1 (stereo not given),i,i,i,i,i
CC(=O)c1cccc(NC(=S)N2CCC(Cc3ccccc3)CC2)c1,i,nt,i,i,i
COC(=O)c1cn(-c2ccccc2)nc1-c1ccc(OC)c(OC)c1,i,i,i,i,i
CC1CCN(c2ccc(-c3cccc(NC(=O)C(F)(F)F)c3)nn2)CC1,i,-55,i,i,i
CCN(CC)c1ccc(C=C(c2nnnn2-c2ccc(C)cc2)c2nnnn2-c2ccc(C)cc2)cc1,i,i,i,i,32
COc1cc(OC)c(NC(=O)NCc2ccc3c(c2)CCN3C(=O)c2ccccc2)cc1Cl,i,i,i,i,i
O=C1C(Cl)=C(Nc2ccc(O)cc2)C(=O)c2ccccc21,i,-68,i,i,i
O=S(=O)(c1ccc(OC(F)(F)F)cc1)N1CCCC(c2ccccc2)C1 (stereo not given),i,-34,i,i,i
CCc1ccc(NC(=O)CSc2nc3ccccc3nc2Cc2ccccc2OC)cc1,i,i,i,i,i
CCOc1ccccc1NC(=O)c1cn(C2CCCC2)c(=O)c2c1c1ccccc1n2C,i,i,i,i,i
CCN1CCN(CCNC(=O)c2ccc(/C=C3/Sc4ccccc4N(Cc4ccccc4C)C3=O)cc2)CC1,i,i,i,i,39.6
CC(NC(=O)C1CCCN(C(=O)c2ccc(Cl)cc2)C1)c1cccc(C(F)(F)F)c1 (stereo not given),i,-37,i,nt,i
C=C(C)c1cccc(C(C)(C)NC(=O)Nc2nncs2)c1,i,i,i,i,i
SMILES,TRHR PAM,D1 antagonist,TRHR agonist,D1 potentiator,D1 ag
COc1ccc(/C=C2\C(=O)NC(=S)N2C(=O)c2ccc(F)cc2)cc1,i,i,i,i,112
CCOC(=O)C1CCN(C(=O)c2cc3cc(Br)ccc3oc2=O)CC1,i,i,i,i,i
Cc1cc(C)cc(NC(=O)Cn2c(=O)n(Cc3ccco3)c(=O)c3oc4ccccc4c32)c1,i,i,i,i,i
Cc1ccc(NC(=O)COC(=O)Cc2c[nH]c3ccccc23)cc1F,i,i,i,i,i
COc1ccc(CCNC(=O)c2cccs2)cc1,i,i,i,i,i
Cc1ccc(NC(=O)C2COc3ccccc3O2)cc1S(=O)(=O)N1CCCCC1 (stereo not given),i,i,i,i,i
